# Most compounds without a hit are left out; they make up all but 21% or so of the library.
# MRP resist rev – reversal of MRP1-mediated doxorubicin resistance, primary screen, H69AR cells, doxorubicin co-treatment | 85,000 compounds, 0.04% hits | differential viability (reversal), % at 10 µM | H69AR cells + 2 uM doxorubicin, CellTiter-Glo, 72 h | AID 602, 2007;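 active = viability drop by adding the cancer drug above about 55%, with treated viability meeting a 40% cutoff, limit read from the data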;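 also: larger differential means the compound sensitizes cells more to doxorubicin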
# CYP2C9 activ – human CYP2C9 activators, primary screen, biochemical, luminescence; Cytochrome P450 2C9 (Homo sapiens), P11712; recombinant CYP2C9, luciferin-H conversion; stronger effect = higher value; factor 1 = untreated enzyme, 0 = blocked; activation factor at 5 µM; 96,000 compounds, 1.4% hits;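 active = activation factor of 2 or more for CYP2C9 at a 5 µM dose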
# MRP-1 activ – H69AR viability gain despite doxorubicin, primary screen, MRP-1 activator project, H69AR cells, CellTiter-Glo. viability rescue. viability increase, % at 10 µM. 140,000 compounds, 0.61% hits;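 active = viability gain under doxorubicin at or above a set limit, the compound median plus 3 SD, cut at about 4.7% in these data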;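 also: MRP-1 overexpressing cells given doxorubicin 25 µM after compound pretreatment; 18-22 h compound pretreatment then 72 h with doxorubicin before readout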
# CYP2C9 inh – blockers of cytochrome P450 2C9 activity – biochemical, luminescence, ADME assay, primary screen. P11712. CYP2C9 Supersomes, luciferin-H conversion. inhibition, % at 5 µM. 96,000 compounds, 20% hits. AID 777, 2007;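 active = blocking of liver enzyme CYP2C9 beyond about 50% at 5 µM, limit read from the data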
# CYP2C19 inh – blockers of cytochrome P450 2C19 activity – biochemical, luminescence, ADME assay, primary screen | P33261 | CYP2C19 Supersomes, luciferin-H EGE luminescence, 30 min | inhibition, % at 5 µM | 96,000 compounds, 21% hits | AID 778, 2007;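 active = CYP2C19 inhibition above a set limit at 5 µM in the primary screen, cut at about 50% in these data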
# Target sequence (P33261 whole entry, looked up): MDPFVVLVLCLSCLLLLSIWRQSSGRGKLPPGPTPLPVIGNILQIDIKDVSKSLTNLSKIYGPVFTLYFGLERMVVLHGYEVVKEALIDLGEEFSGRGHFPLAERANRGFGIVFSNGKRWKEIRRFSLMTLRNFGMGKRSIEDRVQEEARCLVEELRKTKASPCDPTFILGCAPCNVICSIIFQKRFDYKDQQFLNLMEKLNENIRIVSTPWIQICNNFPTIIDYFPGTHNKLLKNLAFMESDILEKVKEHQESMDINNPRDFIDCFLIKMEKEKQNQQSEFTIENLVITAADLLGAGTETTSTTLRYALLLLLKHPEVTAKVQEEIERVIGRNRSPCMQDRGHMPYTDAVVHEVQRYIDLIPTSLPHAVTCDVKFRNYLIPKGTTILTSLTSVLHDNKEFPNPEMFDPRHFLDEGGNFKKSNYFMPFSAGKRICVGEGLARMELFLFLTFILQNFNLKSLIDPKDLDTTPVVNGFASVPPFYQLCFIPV
# CYP2C19 act – human CYP2C19 activators, primary screen, biochemical, luminescence | Cytochrome P450 2C19 (Homo sapiens), P33261 | recombinant CYP2C19, luciferin-H EGE luminescence; stronger effect = higher value; 0 = fully inhibited enzyme, 1 = untreated enzyme | activation factor at 5 µM | 96,000 tested, under 10 active | AID 1025, 2008;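 active = activation factor of at least 2 at 5 µM in the primary screen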
# A number is an active result; i = inactive; nt = not tested or not shown.
SMILES,MRP resist rev,CYP2C9 activ,MRP-1 activ,CYP2C9 inh,CYP2C19 inh,CYP2C19 act
CC(C)c1nnc(NC(=O)Cc2cccs2)s1,i,nt,i,nt,nt,nt
Cc1ccc(-c2nnc(N3CCN(C(=O)CSc4ncn[nH]4)CC3)c3ccccc23)cc1,i,i,i,64,70,i
COCCCNC(=O)CSC1=Nc2ccccc2C2=NC(CC(=O)NCc3ccccc3)C(=O)N12 (stereo unspecified),i,i,i,i,i,i
COc1cc2nc(SCc3ccc(Cl)cc3Cl)n(Cc3cccs3)c(=N)c2cc1OC,nt,i,i,74,i,i
CN(CCNC(=O)CN1CCN(Cc2ccccc2Cl)C1=O)Cc1ccccc1,i,i,i,i,i,i
O=C(c1ccco1)N1CCN(S(=O)(=O)c2ccc3c(c2)CCN3C(=O)C2CC2)CC1,i,i,i,i,68.9,i
COc1cccc(CNn2cnnc2)c1OCc1ccccc1F,i,i,i,i,76,i
C=CCn1c(SCC(=O)/C(C#N)=C(\C)N)nnc1C1CCCCC1,i,i,i,i,78.0,i
NC(=O)c1sc2cc(C(F)(F)F)cnc2c1-c1cccs1,i,i,i,i,i,i
COc1cccc(-c2nc(CS(=O)(=O)c3ccccc3)no2)c1,nt,i,i,i,i,i
O=C(O)c1cc(NCc2cccs2)ccc1N1CCOCC1,i,i,i,i,i,i
CN(C)/C=N/c1sc2c(c1C#N)CCCCC2,nt,nt,i,nt,nt,nt
CC(C)n1c(O)c(N=Nc2ccc(Cl)nn2)c2ccccc21,nt,nt,i,nt,nt,nt
C=CCn1cnc2c(c1=O)c1nc3ccccc3nc1n2-c1ccc(Cl)cc1,i,nt,nt,nt,nt,nt
O=C(NCCC1=CCCCC1)C1CCCN(S(=O)(=O)c2cccnc2)C1 (stereo unspecified),i,i,i,54,58,i
CN(C(=O)c1ccc(-c2nn(C)c(=O)c3ccccc23)cc1)c1ccccc1,i,i,i,62.3,i,i
COC(=O)CC(NC(=O)c1ccc(C)cc1)c1ccc2c(c1)OCO2 (stereo unspecified),i,i,i,68.3,77.7,i
Cc1ccc(-c2nc(NC(=O)CSc3nnc(C)s3)ns2)cc1,i,i,i,i,65.0,i
CCOC(=O)C(NC(C)=O)(N1CCc2ccccc2C1)C(F)(F)F (stereo unspecified),i,i,i,92,75,i
CCc1ccccc1N(C(=O)c1cccs1)C1C=CS(=O)(=O)C1 (stereo unspecified),i,i,i,i,71,i
Clc1ccc(CSc2nnc(-c3ccccn3)n2Cc2ccco2)c(Cl)c1,i,i,i,i,i,i
CCSc1nc2c(sc3ccccc32)c(=O)n1C(C)C,i,i,i,i,i,i
COc1ccc(-n2c(Cc3cccn3C)nnc2SCC(=O)Nc2nccs2)cc1,i,i,i,58,78,i
COCCn1c(C)cc(C(=O)CSc2ccc(NC(C)=O)cc2)c1C,i,i,i,i,93,i
CCOc1ccc(CC(=O)NCc2cn3c(C)csc3n2)cc1,i,i,i,i,i,i
SMILES,MRP resist rev,CYP2C9 activ,MRP-1 activ,CYP2C9 inh,CYP2C19 inh,CYP2C19 act
CCN(CC)C(=O)CSc1nnc(CNc2ccc(F)cc2)o1,i,i,i,i,i,i
O=C(CC(NC(=O)c1ccccc1)c1ccccc1)Nc1cccc2ccccc12 (stereo unspecified),nt,nt,i,nt,nt,nt
CN(CC(=O)NC1CCCCCCC1)S(=O)(=O)c1cccc2cccnc12,i,i,i,i,75,i
COc1ccc(N(C(=O)C(C)C)S(=O)(=O)c2ccc3c(c2)n(C)c(=O)n3C)cc1,i,i,i,65,i,i
COc1cc2[nH]c(=O)n(CCC(=O)N3CCN(c4cc(Cl)ccc4C)CC3)c(=O)c2cc1OC,i,nt,i,nt,nt,nt
CCN(CC)CCNC(=O)Cc1c(C(=O)O)n(C)c2ccccc12,i,i,i,i,i,i
CCOC(=O)C(CSCC(=O)c1ccc(Cl)cc1)NC(=O)OC(C)(C)C (stereo unspecified),i,i,i,i,60,i
COc1ccc(-n2c(SCC(=O)Nc3ccc4c(c3)OCO4)nc3ccccc3c2=O)cc1,i,i,i,91,92,i
Cc1ccc(Sc2ccc(/C=N/O)cc2[N+](=O)[O-])cc1,i,i,i,63.9,i,i
CCOC(=O)C(NC(=O)c1ccc(OC)cc1)(N1CCCC1=O)C(F)(F)F (stereo unspecified),nt,nt,i,nt,nt,nt
Cc1noc(/C=C/c2ccco2)c1S(=O)(=O)N1CCC(C(=O)NC(C)c2ccccc2)CC1 (stereo unspecified),i,i,i,i,i,i
O=C(CSc1ncn[nH]1)Nc1ccc(S(=O)(=O)N2CCCC2)cc1,i,i,i,61,i,i

# From PubChem
